This is part of a sample that, as a whole, favours compounds with a hit. Of some 83,000 tested, about 20% had one in any assay.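 Note: values are percent growth. 100 is the growth of untreated cells, values between 100 and 0 indicate rising inhibition; between -100 and 0 indicates cell death.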 A number with no mark means an inactive call. Active and inactive are the calls of the source. Rule for the calls: active = growth percent below 10; inactive = the rest.
Tests used:
Assay in all cases: NCI-60 one-dose screen, 48 h (100 = growth as untreated, 0 = no growth, -100 = all killed)
Conditions in all cases: 10 µM unless noted
[1] = system: DU-145 prostate
[2] = system: K-562 leukemia
[3] = system: MALME-3M melanoma
[4] = system: MDA-MB-231 breast
[5] = system: RXF 393 renal
[6] = system: SF-268 CNS
[7] = system: SF-295 CNS
[8] = system: SF-539 CNS
[9] = system: UACC-257 melanoma
[10] = system: M14 melanoma
[11] = system: HCT-15 colon
[12] = system: HT29 colon
[13] = system: SNB-75 CNS
[14] = system: SNB-19 CNS
[15] = system: U251 CNS
[16] = system: PC-3 prostate
[17] = system: SK-MEL-5 melanoma
[18] = system: UACC-62 melanoma
[19] = system: LOX IMVI melanoma
[20] = system: SK-MEL-28 melanoma

SMILES | growth [1] | growth [2] | growth [3] | growth [4] | growth [5] | growth [6] | growth [7] | growth [8] | growth [9] | growth [10] | growth [11] | growth [12] | growth [13] | growth [14] | growth [15] | growth [16] | growth [17] | growth [18] | growth [19] | growth [20]
Cc1ncc(C(=O)Nc2ccc(CN3CCN(C)CC3)c(C(F)(F)F)c2)cc1C#Cc1cnc(NC2CC2)c2ncccc12 | -83.1% (active) | -56.8% (active) | -88.5% (active) | -97.3% (active) | -90.6% (active) | -72.7% (active) | -91.8% (active) | -98.3% (active) | -65% (active) | -89.8% (active) | -91.9% (active) | -80.7% (active) | -96.5% (active) | -97.2% (active) | -95% (active) | -66.9% (active) | -98.5% (active) | -62.8% (active) | -81% (active) | -91.5% (active)
Cc1c(Cc2ccccc2)c(=O)oc2c(C)c(OCC(=O)n3nc(C#N)cc3N)ccc12 | 104% | 102% | 99.5% | 103% | 119% | 97.1% | 94.7% | 99.3% | 105% | 96.3% | 103% | 95.6% | 81% | 98.9% | 106% | 89% | 103% | 99.1% | 96.7% | 106%
Brc1ccc(-c2nc3ccccc3s2)cc1 | 108% | 96.2% | 95.8% | 82.4% | 96% | 90% | 98% | 93.2% | 117% | 97.7% | 91.6% | 107% | 80.6% | 94.9% | 96.1% | 83.6% | 94.4% | 89.1% | 89.5% | 109%
Cn1cnc2nc[nH]c2c1=S | 112% | 103% | 98.8% | 96.3% | 110% | 107% | 99.4% | 110% | 96.5% | 105% | 101% | 94.5% | 79.2% | 103% | 103% | 86.4% | 100% | 98.5% | 99.4% | 112%
O=C1CCNC1 | 103% | 108% | 108% | 101% | 105% | 111% | 108% | 102% | 95.8% | 105% | 101% | 106% | 100% | 102% | 87.4% | 95.7% | 104% | 103% | 113% | 102%
O=C(Nc1ccc(-n2cc(-c3ccncc3)c(-c3ccc(Cl)c(O)c3)n2)cc1)c1cc(C(F)(F)F)cc(C(F)(F)F)c1 | 74.2% | 29.7% | 102% | 46.3% | -42.6% (active) | 61.8% | 25% | 50.9% | 63.2% | 45.1% | 27.8% | 11.1% | 12.2% | 72.5% | 54.3% | 72.1% | 55.8% | 68.5% | 53.1% | 45.9%
NNC(=O)CNc1ccc2ccccc2c1 | 95.8% | 86.8% | 98.9% | 104% | -7.3% (active) | 120% | 118% | 95.4% | 105% | -100% (active) | 110% | 106% | 104% | 109% | 101% | 98% | 101% | 98.8% | 96% | 125%
C=CCNC(=S)NNc1ccc([N+](=O)[O-])cn1 | 104% | 94.3% | 79.6% | 89.7% | 104% | 97.7% | 96.9% | 104% | 97.9% | 96% | 100% | 90.5% | 81.8% | 103% | 101% | 100% | 94.3% | 99.3% | 82% | 106%
O=C(N/N=C/c1cc(Cl)ccc1O)C(=O)N/N=C/c1cc(Cl)ccc1O | 71.1% | 51.9% | 80.1% | 76.5% | 80.3% | 56.5% | 52.2% | 57.3% | 69.6% | 78.6% | 44.7% | 45.4% | 71.9% | 82.6% | 50% | 56.1% | 56.3% | 64.7% | 47.9% | 93.2%
CC(=O)Nc1nc(C)c(C(=O)NN)s1 | 105% | 67.3% | 120% | 99% | 104% | 95.2% | 133% | 91.3% | 108% | 113% | 107% | 106% | 88.8% | 94.4% | 92.1% | 84.4% | 102% | 91.9% | 96.1% | 100%
CCOC(=O)CSSCC(=O)OCC | 106% | 101% | 112% | 107% | 128% | 104% | 100% | 95.9% | 94.1% | 119% | 102% | 112% | 94.4% | 108% | 98.4% | 100% | 99.8% | 98.4% | 111% | 107%
CC1Cc2cc(F)ccc2-n2cccc21 (stereo not given) | 106% | 108% | 101% | 94% | 136% | 110% | 104% | 101% | 101% | 111% | 95% | 106% | 96.1% | 121% | 102% | 98.2% | 109% | 110% | 91.7% | 107%
COc1cc(/C=C/C(=O)/C=C(/C=C/c2ccc(OC(C)=O)c(OC)c2)OB(F)F)ccc1OC(C)=O | 64.5% | 15.2% | 51.7% | 80.8% | 14.7% | 81.2% | 86.7% | 56.8% | 63% | 34.1% | 15.4% | 61.4% | 53% | 69.4% | 33.3% | 63% | 69.6% | 49.6% | 20% | 66.8%
